Drawing on PubChem BioAssay, this text covers growth inhibition, inhibition and outcome for 20 compounds.

Molecules are shown by their SMILES. A number with no mark means an inactive call. For some of these results: Results with a measured potency or affinity are listed apart. The source made the active and inactive calls. Unless noted, how the calls were made is not given here.

Assay [1] can be described thus: antimalarial activity against Dd2 strain (AID 2302;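 active means growth inhibition above 50% at the single 2 µM test dose, taken to imply half-maximal potency below 2 µM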;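 further: 0% = DMSO untreated growth and 100% = chloroquine plus artemisinin killed control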). Conditions: P. falciparum Dd2 in RBCs, LDH growth readout, 72 h; at 2 µM; active compounds read high.
A short description of assay [2]: HepG2 cytotoxicity, primary screen, cytotoxicity control for P. falciparum antimalarial project, cell-based, ATP luminescence (AID 2303;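 active means inhibition above 50%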;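 further: 0% = DMSO wells and 100% = digitonin-killed cells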). Particulars: HepG2 viability, 24-48 h, at 10 µM, active compounds read high.
The target of assay [3] is L-lactate dehydrogenase (Plasmodium falciparum (isolate CDC / Honduras)) (UniProt Q27743). Put plainly: PfLDH activity inhibition – cell lysate, 3D7 strain, counter-screen for P. falciparum growth inhibition project (AID 2304).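 Further: 0% = vehicle and 100% = reference inhibitor.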 Conditions: P. falciparum 3D7 crude extract, LDH APAD/NBT absorbance; at 2 µM; active compounds read high.
Assay [4] is described as follows: inhibition of 3D7 malaria parasite growth – strain 3D7 (AID 2306).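 Further: 0% = DMSO wells and 100% = chloroquine plus artemisinin control wells.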 Conditions: P. falciparum 3D7 erythrocytic growth, LDH absorbance, 72 h; at 2 µM; active compounds read high.
Assay [5] concerns the target Calcium-dependent protein kinase 1 (Plasmodium falciparum (isolate 3D7)) (UniProt P62344). The assay is described as follows: PfCDPK1 kinase inhibitors, biochemical, TCAMS library (AID 1159585; cut-off not given, nearly all actives have IC50 up to about 0.98 µM;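 further: inhibitors leave more ATP so luminescence rises with inhibition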). Particulars: recombinant PfCDPK1, Kinase-Glo ATP depletion luminescence. Background: In Kinase-Glo more light means more ATP remaining.
Assay [6] addresses Plasmodium falciparum protein kinase 6 (PK6, PF3D7_1337100) (UniProt Q8IDW1). The assay is described as follows: PfPK6 kinase inhibitors, biochemical, TCAMS library (AID 1159586). Particulars: recombinant PfPK6, Kinase-Glo ATP depletion luminescence.
Assay [7] addresses Protein kinase 7 (PK7), Plasmodium falciparum 3D7 (PF3D7_0213400) (UniProt Q7YTF7). Put plainly: inhibition of Plasmodium PK7 catalytic activity – biochemical, TCAMS antimalarial set, Kinase-Glo luminescence (AID 1159587). Conditions: recombinant PfPK7, Kinase-Glo ATP depletion luminescence.
In assay [8] the target is Calcium-dependent protein kinase 4 (Plasmodium falciparum (isolate 3D7)) (UniProt Q8IBS5). Put plainly: PfCDPK4 kinase inhibitors, biochemical, TCAMS library (AID 1159588; cut-off not given, nearly all actives have IC50 up to about 0.91 µM). Particulars: recombinant PfCDPK4, Kinase-Glo ATP depletion luminescence.
Calcium-dependent protein kinase 4 (Plasmodium falciparum (isolate 3D7)), sequence (Q8IBS5 whole entry, looked up): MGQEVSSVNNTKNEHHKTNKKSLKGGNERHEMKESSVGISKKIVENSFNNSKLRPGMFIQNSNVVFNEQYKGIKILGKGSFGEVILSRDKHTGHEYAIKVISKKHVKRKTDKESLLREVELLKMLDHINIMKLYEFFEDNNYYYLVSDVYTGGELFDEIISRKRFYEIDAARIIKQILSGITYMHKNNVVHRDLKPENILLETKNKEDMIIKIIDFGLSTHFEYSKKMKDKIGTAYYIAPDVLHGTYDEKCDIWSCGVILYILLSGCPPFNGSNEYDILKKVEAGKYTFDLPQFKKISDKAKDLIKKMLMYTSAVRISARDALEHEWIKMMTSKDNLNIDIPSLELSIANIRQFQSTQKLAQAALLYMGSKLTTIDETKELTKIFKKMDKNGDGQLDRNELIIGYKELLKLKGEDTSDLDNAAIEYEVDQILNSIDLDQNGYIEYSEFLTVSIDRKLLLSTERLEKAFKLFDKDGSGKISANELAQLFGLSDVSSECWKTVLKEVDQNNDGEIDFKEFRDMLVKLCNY

Protein kinase 7 (PK7), Plasmodium falciparum 3D7 (PF3D7_0213400), sequence (Q7YTF7 1-343): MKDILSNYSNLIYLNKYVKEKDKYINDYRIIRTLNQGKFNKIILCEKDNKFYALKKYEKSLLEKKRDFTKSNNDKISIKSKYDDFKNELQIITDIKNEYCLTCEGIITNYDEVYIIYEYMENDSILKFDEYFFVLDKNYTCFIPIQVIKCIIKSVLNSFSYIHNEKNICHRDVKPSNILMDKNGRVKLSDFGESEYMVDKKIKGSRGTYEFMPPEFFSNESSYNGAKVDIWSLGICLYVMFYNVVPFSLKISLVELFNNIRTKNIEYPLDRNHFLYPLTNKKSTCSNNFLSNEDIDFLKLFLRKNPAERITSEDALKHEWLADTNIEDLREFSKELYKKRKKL
Calcium-dependent protein kinase 1 (Plasmodium falciparum (isolate 3D7)), sequence (P62344 whole entry, looked up): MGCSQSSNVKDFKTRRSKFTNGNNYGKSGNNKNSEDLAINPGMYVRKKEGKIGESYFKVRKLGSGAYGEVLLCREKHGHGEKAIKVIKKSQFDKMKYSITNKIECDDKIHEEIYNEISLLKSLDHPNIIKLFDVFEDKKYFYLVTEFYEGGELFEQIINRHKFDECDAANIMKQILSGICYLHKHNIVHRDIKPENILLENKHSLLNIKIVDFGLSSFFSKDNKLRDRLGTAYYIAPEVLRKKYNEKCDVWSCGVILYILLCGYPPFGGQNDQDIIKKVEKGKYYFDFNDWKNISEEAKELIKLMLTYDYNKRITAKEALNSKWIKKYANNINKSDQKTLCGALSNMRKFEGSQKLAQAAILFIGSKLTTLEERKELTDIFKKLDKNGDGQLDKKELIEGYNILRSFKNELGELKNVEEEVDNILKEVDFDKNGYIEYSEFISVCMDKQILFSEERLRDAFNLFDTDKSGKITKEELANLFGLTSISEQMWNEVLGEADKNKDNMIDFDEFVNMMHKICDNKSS
Plasmodium falciparum protein kinase 6 (PK6, PF3D7_1337100), sequence (Q8IDW1 1-305): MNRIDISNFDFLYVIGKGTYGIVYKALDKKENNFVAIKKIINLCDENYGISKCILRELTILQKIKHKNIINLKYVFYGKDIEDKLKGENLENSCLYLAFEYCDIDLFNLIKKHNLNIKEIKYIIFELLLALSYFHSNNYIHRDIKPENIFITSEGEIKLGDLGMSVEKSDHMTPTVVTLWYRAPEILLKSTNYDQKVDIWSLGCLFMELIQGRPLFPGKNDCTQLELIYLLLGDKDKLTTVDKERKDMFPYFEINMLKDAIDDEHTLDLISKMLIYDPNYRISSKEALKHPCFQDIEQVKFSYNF
L-lactate dehydrogenase (Plasmodium falciparum (isolate CDC / Honduras)), sequence (Q27743 whole entry, looked up): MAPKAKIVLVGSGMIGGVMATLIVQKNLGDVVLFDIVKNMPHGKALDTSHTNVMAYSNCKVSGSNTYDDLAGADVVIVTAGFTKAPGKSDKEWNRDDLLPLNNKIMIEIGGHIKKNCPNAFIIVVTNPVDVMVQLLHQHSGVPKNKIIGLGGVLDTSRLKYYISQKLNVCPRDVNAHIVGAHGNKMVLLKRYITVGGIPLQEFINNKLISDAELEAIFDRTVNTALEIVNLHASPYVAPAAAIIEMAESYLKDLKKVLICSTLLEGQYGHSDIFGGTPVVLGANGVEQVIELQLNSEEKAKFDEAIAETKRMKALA

Regarding `COc1ccc(S(=O)(=O)N(CCCN2CCN(C)CC2)Cc2csc(-c3ccc(CNCc4ccccc4)cc3)n2)cc1`, the growth inhibition in assay [1] is 86% (active); in assay [4] it was 88% (active). Also, the inhibition in assay [2] is 10%; in assay [3] it was 6%. Besides, the outcome in assay [5], in assay [6], in assay [7] and in assay [8] was inactive.
For `Fc1ccc2nc(-c3cccc(-c4cccc(CNCC5CCCO5)c4)c3)[nH]c2c1` (stereo not given), the growth inhibition in assay [1] was 94% (active); in assay [4], 99% (active). Also, the values for the inhibition in assay [2] and in assay [3] were 40% and 3%, respectively. Moreover, the result in assay [5], in assay [6], in assay [7] and in assay [8] was inactive.
For the compound `COc1ccc(C2CC(=O)C3=C(C2)NC(C)=C(C(=O)OC2CCCC2)C3c2cccc(O)c2)cc1` (stereo not given), the results for the growth inhibition in assay [1] and in assay [4] were 83% (active) and 88% (active), respectively. Besides, the inhibition in assay [2] was -6%; in assay [3] it was -2%. Moreover, the result in assay [5], in assay [6], in assay [7] and in assay [8] was inactive.
Turning to `CC(C)c1ccc(CN2CCC(NC(=O)c3ccc(-c4ccccc4F)s3)CC2)cc1`, the figures for the growth inhibition in assay [1] and in assay [4] were 13% and 81% (active), respectively. The inhibition in assay [2] was 46%; in assay [3], 2%. The outcome in assay [5], in assay [6], in assay [7] and in assay [8] was inactive.
On to `CCCCCCc1cc2cc(-c3nc(-c4ccc(OC)cc4)cs3)c(=O)oc2cc1O`, for which the figures for the growth inhibition in assay [1] and in assay [4] were 93% (active) and 97% (active), respectively. In addition, the inhibition in assay [2] is 45%; in assay [3], -6%. Also, the result in assay [5], in assay [6], in assay [7] and in assay [8] was inactive.
On to `O=C(Nc1cccc(-c2ccc(-c3nc4ccc(F)cc4[nH]3)s2)c1)c1cccnc1`, for which the growth inhibition is 72% (active) in assay [1] and 100% (active) in assay [4]. Besides, the results for the inhibition in assay [2] and in assay [3] were 46% and -5%, respectively. Moreover, the outcome in assay [5], in assay [6], in assay [7] and in assay [8] was inactive.
On to `C=CCc1cc(Br)ccc1OCCCOc1c(C)nc(N)nc1N`, for which the growth inhibition in assay [1] is 96% (active); in assay [4], 94% (active). The inhibition in assay [2] is 56% (active); in assay [3], -3%. The outcome in assay [5], in assay [6], in assay [7] and in assay [8] was inactive.
For `COc1cc(Cc2cnc(N)nc2N)cc(OCCCCC2SC(=O)NC2=O)c1OC` (stereo not given), the figures for the growth inhibition in assay [1] and in assay [4] were 0% and 94% (active), respectively. Besides, the inhibition is -9% in assay [2] and 7% in assay [3]. In addition, the outcome in assay [5], in assay [6], in assay [7] and in assay [8] was inactive.
As to `COc1cc2c(cc1OC)CN(CCc1ccc(NC(=O)c3cc4cc(Cl)ccc4[nH]3)cc1)CC2`, the growth inhibition in assay [1] is 6%; in assay [4] it was 90% (active). Besides, the inhibition in assay [2] was 3%; in assay [3], 2%. Moreover, the result in assay [5], in assay [6], in assay [7] and in assay [8] was inactive.
Turning to `COc1ccc(N2CCN(CCCNC(=O)c3ccc(NC(=O)c4cc(Cl)cc(Cl)c4)cc3)CC2)c(OC)c1`, the figures for the growth inhibition in assay [1] and in assay [4] were 79% (active) and 101% (active), respectively. Moreover, the inhibition in assay [2] is 21%; in assay [3], -4%. The result in assay [5], in assay [6], in assay [7] and in assay [8] was inactive.
On to `CCCCCN=C(N)c1ccc(OCCCCCOc2ccc(C(N)=NCCCCC)cc2)cc1`, for which the growth inhibition in assay [1] is 98% (active); in assay [4], 99% (active). In addition, the inhibition in assay [2] was 3%; in assay [3] it was 6%. Besides, the outcome in assay [5], in assay [6], in assay [7] and in assay [8] was inactive.
Regarding `Cc1ccc(NC(=O)c2ccc3ncccc3c2)cc1OC1CCN(Cc2ccc(F)cc2)CC1`, the figures for the growth inhibition in assay [1] and in assay [4] were 22% and 91% (active), respectively. Further, the inhibition in assay [2] is 6%; in assay [3] it was 1%. The result in assay [5], in assay [6], in assay [7] and in assay [8] was inactive.
`COc1ccc2nc(C)cc(Nc3ccc(Oc4ccc(Br)c5ccccc45)c(Cl)c3)c2c1`: the growth inhibition in assay [1] was 101% (active); in assay [4], 100% (active). Also, the values for the inhibition in assay [2] and in assay [3] were 100% (active) and -3%, respectively. Moreover, the outcome in assay [5], in assay [6], in assay [7] and in assay [8] was inactive.
`CCN(CC)CC(O)c1cc(-c2ccc(C)cc2)nc2c(C)cc(C)cc12` (stereo not given): the results for the growth inhibition in assay [1] and in assay [4] were 99% (active) and 100% (active), respectively. Also, the inhibition in assay [2] is 3%; in assay [3], 1%. The outcome in assay [5], in assay [6], in assay [7] and in assay [8] was inactive.
Consider `Cc1nc2c(=O)sc3ccccc3c2n1Cc1ccccc1`, for which the growth inhibition was 26% in assay [1] and 95% (active) in assay [4]. The inhibition was -1% in assay [2] and 1% in assay [3]. Also, the outcome in assay [5], in assay [6], in assay [7] and in assay [8] was inactive.
For the compound `Fc1ccc2nc(-c3cccc(-c4cccc(CNCCc5ccncc5)c4)c3)[nH]c2c1`, the results for the growth inhibition in assay [1] and in assay [4] were 88% (active) and 100% (active), respectively. The inhibition was 22% in assay [2] and 2% in assay [3]. Further, the result in assay [5], in assay [6], in assay [7] and in assay [8] was inactive.
Regarding `OC(CNC1CCCCC1)Cn1c2ccc(Br)cc2c2cc(Br)ccc21` (stereo not given), the growth inhibition in assay [1] was 100% (active); in assay [4], 98% (active). The inhibition was 10% in assay [2] and 3% in assay [3]. The result in assay [5], in assay [6], in assay [7] and in assay [8] was inactive.
On to `CC1CN(Cc2cccc(F)c2)CCN1c1ccc(NC(=O)c2cccs2)cc1` (stereo not given), for which the growth inhibition in assay [1] and in assay [4] was 96% (active) in each case. Besides, the inhibition in assay [2] was -1%; in assay [3], -2%. Besides, the outcome in assay [5], in assay [6], in assay [7] and in assay [8] was inactive.
Consider `O=C(Nc1ccc(Br)cc1)Nc1ccc(Cn2ncc(N3CCCNCC3)c(Cl)c2=O)cc1`, for which the results for the growth inhibition in assay [1] and in assay [4] were 15% and 87% (active), respectively. Also, the inhibition was -7% in assay [2] and -1% in assay [3]. The result in assay [5], in assay [6], in assay [7] and in assay [8] was inactive.
Take `O=C(Nc1ccc(OC2CCN(Cc3ccsc3)C2)c(Cl)c1)c1ccsc1` (stereo not given): the growth inhibition in assay [1] is 70% (active); in assay [4], 85% (active). The inhibition in assay [2] is 4%; in assay [3], 0%. The outcome in assay [5], in assay [6], in assay [7] and in assay [8] was inactive.

As usually defined, the inhibition is the relative decrease from the control value, in per cent.
